The text below walks through data of PubChem BioAssay (NCI).

Holding throughout (assay): NCI-60 one-dose screen, 48 h (100 = growth as untreated, 0 = no growth, -100 = all killed)
Settings in all cases: 10 µM unless noted

The subject of test [1] is NCI-H23 lung.
In test [2] the test system is NCI-H226 lung.
Test [3] deals with NCI-H322M lung.
The test system of test [4] is HOP-62 NSCLC.
In test [5] the test system is NCI-H460 lung.
The subject of test [6] is HOP-92 NSCLC.
The test system of test [7] is NCI-H522 lung.
Test [8] deals with A549/ATCC NSCLC.
Test [9] relates to 786-0 renal.
In test [10] the test system is COLO 205 colon.
Test [11] relates to DU-145 prostate.
The subject of test [12] is K-562 leukemia.
Test [13] has as its system MALME-3M melanoma.
Test [14] relates to MDA-MB-231 breast.
In test [15] the test system is RXF 393 renal.
For test [16], the system named is SF-268 CNS.
The subject of test [17] is SF-295 CNS.
In test [18] the test system is SF-539 CNS.
In test [19] the test system is UACC-257 melanoma.
Test [20] deals with M14 melanoma.

The panel holds about 83,000 compounds, 20% with a hit somewhere; the sample as a whole holds those more often.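 A percent growth of 40 corresponds to 60% growth inhibition; 0 means no net growth; -100 means all cells died. Active threshold: below 10.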 Unmarked numbers belong to inactive results. Active and inactive are the calls of the source.

As to `CCc1ccc(C2=C/C(=C/c3ccc(Cl)cc3)C(=O)N2CCc2ccc(S(N)(=O)=O)cc2)cc1`, the growth was 34.4% in [1]; 29.2% in test [2]; 54.3% in test [3]; 34.1% in test [4]; 2.69% (active) in test [5]; 15.1% in test [6]. For the same compound, the growth is 5.98% (active) in test [7]; 13.7% in test [8]; 40% in test [9]; -35.4% (active) in test [10]; 43.8% in test [11]; 11% in test [12]. In addition, the growth is 41.5% in [13]; 43.8% in test [14]; 7.12% (active) in [15]; 45.6% in test [16]; 25.9% in [17]; 56.1% in [18]. Besides, the values for the growth in test [19] and in test [20] were 39.4% and 30.6%, respectively.
`NS(=O)(=O)c1ccc(Nc2nc(O)c(/C=C3\C=Nc4ccccc43)s2)cc1`: the growth is 92% in [1]; 99.6% in [2]; 90.7% in [3]; 97.5% in test [4]; 98.6% in test [5]; 114% in test [6]. For the same compound, the growth is 92% in test [7]; 90.4% in test [8]; 106% in test [9]; 122% in test [10]; 110% in test [11]; 101% in test [12]. Further, the growth in [13] is 92.7%; in test [14], 87.9%; in test [15] it was 111%; in test [16], 106%; in test [17], 102%; in [18], 98.1%. In addition, the growth is 88.7% in test [19] and 103% in test [20].
As for `CN(C)CCCOc1c(Br)cc(/C=C/C(=O)N(C)CCc2cc(Br)c(OCCCN(C)C)c(Br)c2)cc1Br`, the growth was 81.5% in test [1]; 95.7% in test [2]; 59.5% in test [3]; 82.3% in [4]; 23.1% in test [5]; 48.7% in test [6]. Further, the growth in test [7] is 13.5%; in test [8], 41.5%; in [9], 63.7%; in [10], 39.3%; in test [11], 40.5%; in test [12] it was -48.7% (active). The growth in test [13] is -62.4% (active); in test [14], 23.7%; in test [15], 59.6%; in test [16], 52.5%; in [17], 60.9%; in [18], -75.5% (active). Also, the growth in test [19] was 71.7%; in test [20] it was -68.1% (active).
As for `Cc1cc2nc(-c3c(N)ncc(C#N)c3-c3ccc(Cl)cc3)[nH]c2cc1C`, the growth in test [1] is 50%; in test [2], 91.7%; in test [3] it was 81.1%; in [4] it was 83.5%; in test [5] it was 43.2%; in [6], 10.6%. The growth was 41.2% in test [7]; 36.4% in test [8]; 75.1% in [9]; 67.4% in [10]; 31.9% in test [11]; 62.9% in [12]. For the same compound, the growth is 63% in [13]; 66.4% in [14]; 70.9% in test [15]; 73.4% in test [16]; 58.3% in [17]; -9.94% (active) in test [18]. Besides, the growth in [19] was 51.9%; in [20], 53.7%.
For the compound `CCOC(=O)n1cnc2c(Cl)ncnc21`, the growth was 245% in [1]; 113% in [2]; 109% in test [3]; 136% in test [4]; 108% in test [5]; 95.1% in [6]. Besides, the growth in test [7] was 108%; in test [8] it was 103%; in test [9] it was 159%; in [10], 98.9%; in [11], 106%; in [12], 106%. The growth was 113% in test [13]; 101% in [14]; 104% in [15]; 111% in test [16]; 101% in test [17]; 93.6% in test [18]. Besides, the growth in test [19] was 86.4%; in test [20] it was 101%.
`Cc1[nH]c2ccc(F)cc2c1CCNC(=O)C1CCN(C(=O)c2ccc(-c3ccccc3)cc2)CC1`: the growth was 45.5% in [1]; 57.3% in [2]; 87% in test [3]; 64.4% in [4]; 51% in [5]; 70.6% in [6]. Moreover, the growth is 41.6% in test [7]; 39.1% in [8]; 63.3% in [9]; 36.7% in test [10]; 68.8% in test [11]; 17.3% in test [12]. Besides, the growth in test [13] is 63.6%; in [14] it was 62.7%; in [15] it was 54.5%; in test [16] it was 60.4%; in test [17], 37.6%; in test [18] it was 66.8%. The growth in test [19] was 58.1%; in test [20], 40.8%.
On to `CC(Cc1cccc(C(F)(F)F)c1)NCCOC(=O)c1ccccc1` (stereo not given), for which the growth in test [1] was 101%; in test [2], 98.3%; in test [3] it was 100%; in test [4], 102%; in [5] it was 114%; in [6], 114%. Besides, the growth is 100% in [7]; 105% in test [8]; 97.9% in [9]; 106% in test [10]; 112% in test [11]; 94.4% in test [12]. For the same compound, the growth was 104% in test [13]; 102% in test [14]; 117% in test [15]; 99.5% in test [16]; 98.4% in [17]; 116% in test [18]. Further, the growth in [19] was 105%; in test [20], 106%.
On to `C[C@]12O[C@H]1[C@H](O)c1c(cc(O)c3c1C(=O)c1cccc(O)c1-3)C2=O`, for which the growth in [1] is 99%; in test [2] it was 85.7%; in test [3] it was 102%; in [4], 96.5%; in [5] it was 99.1%; in test [6], 101%. The growth in test [7] was 87.8%; in test [8] it was 92.9%; in [9] it was 104%; in [10], 106%; in [11], 111%; in test [12] it was 93.9%. Moreover, the growth in [13] is 100%; in test [14], 94%; in test [15] it was 123%; in test [16], 107%; in [17], 102%; in [18] it was 99.6%. The growth in test [19] was 89%; in test [20] it was 89.8%.
Consider `NC(CCCC(N)C(=O)c1ccccc1)C(=O)O` (stereo not given), for which the growth is 98.4% in test [1]; 102% in test [2]; 87.7% in test [3]; 90.3% in test [4]; 112% in test [5]; 116% in test [6]. Further, the growth in [7] was 64.4%; in [8], 92.8%; in test [9], 102%; in [10], 104%; in [11], 105%; in test [12] it was 98.9%. Further, the growth was 95.9% in [13]; 109% in test [14]; 112% in [15]; 99.6% in test [16]; 102% in test [17]; 97.5% in test [18]. In addition, the results for the growth in [19] and in [20] were 82.5% and 102%, respectively.
In the case of `Nc1nc(=S)ss1`, the growth in test [1] is 98.7%; in [2], 103%; in test [3], 100%; in test [4], 97.3%; in [5], 110%; in [6] it was 98.7%. For the same compound, the growth in [7] was 94.2%; in test [8], 97.5%; in test [9] it was 107%; in [10] it was 112%; in test [11] it was 116%; in [12], 98.1%. Moreover, the growth in test [13] was 111%; in test [14] it was 112%; in test [15], 101%; in test [16], 108%; in test [17] it was 102%; in test [18] it was 111%. The values for the growth in test [19] and in test [20] were 90.2% and 101%, respectively.
For the compound `COc1cc(Br)c(-c2nc(-c3ccccc3)c(-c3ccccc3)n2Cc2ccccc2)cc1OC`, the growth in [1] is 46.8%; in [2], 70.4%; in [3], 75.1%; in test [4] it was 91.8%; in test [5] it was 48.9%; in test [6], 45.7%. For the same compound, the growth in test [7] was 39.6%; in test [8], 37%; in [9], 67.9%; in [10], 30.2%; in test [11] it was 72.6%; in [12], 31.5%. The growth was 57.8% in [13]; 71.2% in test [14]; 72.2% in test [15]; 67.9% in test [16]; 34.5% in [17]; 76% in test [18]. The growth in test [19] is 59.2%; in [20] it was 53.1%.
For the compound `CCNc1ncnc2n[nH]nc12`, the growth in [1] is 96.9%; in [2], 90.8%; in test [3] it was 101%; in test [4], 95.7%; in [5], 103%; in test [6], 83.1%. Further, the growth in test [7] was 93.2%; in test [8], 91.1%; in [9], 96.1%; in test [10], 105%; in test [11] it was 104%; in test [12], 97%. For the same compound, the growth in [13] was 102%; in test [14], 111%; in test [15], 112%; in [16], 99.5%; in test [17], 95%; in test [18], 101%. Moreover, the figures for the growth in [19] and in test [20] were 92.9% and 99.7%, respectively.
For `Clc1ccc(OCc2nc(-c3ccccc3)n[nH]2)c(Cl)c1`, the growth in [1] is 97.6%; in test [2], 89.9%; in test [3], 101%; in [4], 86.8%; in test [5], 99.3%; in test [6], 90.8%. In addition, the growth was 92% in test [7]; 97.1% in test [8]; 108% in test [9]; 90.5% in test [10]; 109% in test [11]; 111% in [12]. In addition, the growth in test [13] was 104%; in test [14], 98.8%; in test [15], 108%; in [16] it was 96.6%; in [17], 97.8%; in test [18], 99.4%. In addition, the growth is 97.8% in test [19] and 106% in [20].
For `O=C(N/N=C1\SCC(=O)N1c1ccccc1)c1cc(-c2cc3ccccc3o2)nn1-c1ccccc1`, the growth in [1] is 44.8%; in test [2], 118%; in test [3] it was 102%; in test [4] it was 101%; in test [5], 121%; in [6] it was 50.9%. Besides, the growth was 106% in [7]; 110% in [8]; 102% in [9]; 132% in test [10]; 109% in [11]; 90.6% in test [12]. Besides, the growth is 94% in [13]; 91.9% in test [14]; 101% in test [15]; 103% in [16]; 104% in test [17]; 104% in test [18]. The growth in test [19] was 107%; in [20], 110%.
In the case of `O=C(/C=C/c1ccco1)c1cccc(Nc2nc(Nc3ccccc3)nc(Nc3ccccc3)n2)c1`, the growth is 57.6% in [1]; 99.5% in test [2]; 34.6% in [3]; 86.5% in [4]; 8.52% (active) in test [5]; 49.1% in test [6]. Besides, the growth was 78.6% in test [7]; 20.1% in test [8]; 44% in [9]; 62.3% in test [10]; 95% in test [11]; 64.4% in [12]. Also, the growth in test [13] is 110%; in test [14] it was 67.9%; in test [15] it was 34.5%; in test [16], 92.9%; in test [17], 61.5%; in test [18], 94.4%. Besides, the growth in [19] was 101%; in [20], 92.1%.
